This is part of a sample that, as a whole, favours compounds with a hit. Of some 83,000 tested, about 20% had one in any assay.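 Step 1: grow cells in 96-well plates. Step 2: add test compound at a single concentration. Step 3: incubate 48 h. Step 4: record percent growth.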 Unmarked numbers belong to inactive results. Calls of active or inactive are those of the source. Rule for the calls: active = growth percent below 10; inactive = the rest.
Columns and labels:
Assay in all cases: NCI-60 one-dose screen, 48 h (100 = growth as untreated, 0 = no growth, -100 = all killed)
Settings in all cases: 10 µM unless noted
T-47D breast = test system: T-47D breast
MDA-MB-435 melanoma = test system: MDA-MB-435 melanoma
SW-620 colon = test system: SW-620 colon
MCF7 breast = test system: MCF7 breast
HCT-116 colon = test system: HCT-116 colon
HCC-2998 colon = test system: HCC-2998 colon
KM12 colon = test system: KM12 colon

| SMILES | growth (T-47D breast) | growth (MDA-MB-435 melanoma) | growth (SW-620 colon) | growth (MCF7 breast) | growth (HCT-116 colon) | growth (HCC-2998 colon) | growth (KM12 colon) |
| --- | --- | --- | --- | --- | --- | --- | --- |
| C=C1CC[C@@H]2C(C)(C)[C@H](O)CC[C@@]2(C)[C@@H]1COc1ccc2ccc(=O)oc2c1 | 7.88% (active) | 64.4% | 89.5% | 53.9% | 64.1% | 95.4% | 28.2% |
| N#Cc1c(-c2ccc(Cl)cc2)nc(NN=Cc2ccc[nH]2)nc1N1CCOCC1 | 64.9% | 94.7% | 89.2% | 70.7% | 90.1% | 94.1% | 36.5% |
| CCCC(=O)NC(c1ccc2c(c1)OCO2)c1cc(Cl)c2cccnc2c1O (stereo not drawn) | 23% | 37.5% | 24.7% | 17.5% | 23.1% | 43.1% | 33.9% |
| COc1ccc(Nc2ncc(C#N)c(NCCCNC(=O)C3CCC3)n2)cc1 | 109% | 68.5% | 41.5% | 63.7% | – | 97.2% | 64.2% |
| CCN(CC)CCn1c2ccc(OC)cc2c2sc3cc(O)ccc3c(=O)c21 | 62.5% | 48.8% | – | 9.43% (active) | 14.2% | 28.2% | 24.6% |
| O=C(Nc1ccc(Oc2cccc(Cl)c2)c(Cl)c1)c1cccnn1 | 72.4% | 77.6% | 105% | 91.7% | – | 95.2% | 85.3% |
| Cn1c2ccccc2c2c3c(c4c5cc(Br)ccc5n(C)c4c21)C(=O)N(O)C3=O | -11.2% (active) | 22.8% | 18% | 10.7% | 4.46% (active) | 57.5% | 34.1% |
| C#Cc1cccc(NC(=O)C2CCCCN2C(=O)CCl)c1 (stereo not drawn) | -4.16% [8.25 µM] (active) | -57.3% [8.25 µM] (active) | -59.9% [8.25 µM] (active) | -7.64% [8.25 µM] (active) | – | -18.7% [8.25 µM] (active) | -34.2% [8.25 µM] (active) |
| O=C(OCc1ccc2c(Cl)cc(Cl)c(O)c2n1)N1CCN(C(=O)c2cc3ccccc3[nH]2)CC1 | 23.5% | 39.1% | 25.8% | 25.3% | 20.3% | 55% | 20.7% |
| Cc1cc(Cl)nc(N2CCN(CCNc3ccnc4cc(Cl)ccc34)CC2)n1 | 19.5% | 50.2% | 45.3% | 26.8% | 25.3% | -3.07% (active) | 55.7% |
| O=c1ccc2ccc(OCCN3CCCCC3)cc2o1 | 95.5% | 101% | 93.9% | 106% | 89% | 98% | 104% |
| COc1cccc(CNc2c3ccccc3nc3ccccc23)c1OC | 47.5% | 46.3% | 25.4% | 10.1% | 11.8% | 38.3% | 52.4% |
| O=S(=O)(Nc1ccc2ccccc2c1)c1ccc(-c2cnc(C3CC3)o2)cc1 | 29.8% | -30.2% (active) | 24.3% | 22.1% | 25.4% | 64.3% | 24.7% |
| COC1C(O)CC(OC2CC(OC3CC(O[C@@H]4C(=O)c5c(cc6cc(OC7CC(OC8CC(O)C(O)C(C)O8)C(O)C(C)O7)c(C)c(O)c6c5O)CC4[C@H](OC)C(=O)O)OC(C)C3O)OC(C)C2O)OC1C (stereo partly drawn) | 25.5% | 28.8% | 32% | 10.1% | 15.4% | 38.6% | 22.9% |
| CCCCn1c(NC(C)=O)c(S(=O)(=O)c2ccccc2)c2nc3ccccc3nc21 | 79.9% | 106% | 109% | 98.4% | 127% | 113% | 103% |
| CCCCCc1ccc(S(=O)(=O)Nc2cc(-c3csc(NC(C)=O)n3)ccc2N2CCN(C)CC2)cc1 | 58.8% | -45.4% (active) | -25.9% (active) | 9.36% (active) | 3.98% (active) | -26.9% (active) | 74.1% |
| CCCC(O)Cn1ncc(C(=O)OCC)c1NC(=O)NCc1cccc(C(F)(F)F)c1 (stereo not drawn) | 73.2% | 103% | 106% | 97.6% | 61.4% | 85.3% | 103% |
| COc1ccc(Nc2ncc(I)c(NCCCNC(=O)C3CCC3)n2)cc1 | 43% | 49.4% | 12.9% | 3.83% (active) | -30.3% (active) | 25.4% | 5.46% (active) |
| CCN(CC)CCOc1ccc(C(=O)/C=C\c2ccc(Cl)cc2Cl)cc1 | 29.9% | 27.3% | -55.1% (active) | -48.1% (active) | -90.2% (active) | 24.2% | -43.2% (active) |

| SMILES | growth (T-47D breast) | growth (MDA-MB-435 melanoma) | growth (SW-620 colon) | growth (MCF7 breast) | growth (HCT-116 colon) | growth (HCC-2998 colon) | growth (KM12 colon) |
| --- | --- | --- | --- | --- | --- | --- | --- |
| O=C1OCC2=C1C(c1ccccc1)c1cc3c(cc1N2CCO)OCCO3 (stereo not drawn) | 50.5% | -32% (active) | 21.1% | 8.47% (active) | 6.08% (active) | 0.753% (active) | 9.35% (active) |
| C=CN(C(=O)N1CCN(c2cc3c(cc2F)c(=O)c(C(=O)O)cn3C2CC2)CC1)c1nc(-c2ccccc2)cs1 | 78.9% | 96.4% | 112% | 94.8% | 86% | 103% | 104% |
| N#Cc1c(-c2ccccc2)cc(-c2ccccc2)n(CCCCC(=O)NO)c1=O | 9.65% (active) | -13.7% (active) | 11.5% | 20.5% | 5.09% (active) | 29.3% | 22.9% |
| CNC(=O)c1cc(Oc2ccc3c(c2)sc2nc(-c4ccc(Cl)c(C(F)(F)F)c4)cn23)ccn1 | 25.7% | 65.8% | 68.6% | 36.8% | 41% | 80.5% | 82.6% |
| COc1ccc(Oc2ccc(/C=C/C(=O)c3cc4ccccc4oc3=O)cc2)cc1 | 84.6% | 89.3% | – | 25.9% | 56.6% | 108% | 85.9% |
| Cc1ccc2nc(-c3ccc(C(=O)N/N=C/c4ccc([N+](=O)[O-])cc4)cc3)[nH]c2c1 | 91.1% | 102% | 106% | 88.3% | 103% | 105% | 97.6% |
| COc1ccc(C=Nc2c(C(=O)Nc3cccc(Cl)c3C)sc3nc(C)c(C(=O)/C=C/c4ccc(OC)cc4)cc23)cc1 | 24.3% | -65.8% (active) | 12.4% | 11.8% | – | 57.6% | 12.4% |
| N#Cc1ccc(/C=C/c2cn(-c3ccccc3)nc2-c2cccc([N+](=O)[O-])c2)cc1 | 75% | 61.2% | 57.1% | 58.7% | 30.1% | 82% | 65.7% |
| COc1cc(OC)c2c(=O)c3c(CC=C(C)C)cc(OC)c(O)c3oc2c1 | 57.7% | 53.9% | 99.7% | 78.5% | 81.6% | 106% | 66.4% |
| O=C(Oc1ccc2c(c1)sc1nc(-c3ccccc3)[nH]c(=O)c12)C(F)(F)F | 32.3% | -55.4% (active) | 18.4% | 17.1% | 19.8% | 31.2% | 11.2% |
| O=C1C=C(SCCO)C(=O)c2ccccc21 | -1.68% (active) | -88.3% (active) | -52.6% (active) | -55.1% (active) | -48.5% (active) | 78.3% | 83.4% |
| O=C(Cn1nc(-c2cccc3ccccc23)ccc1=O)NCc1cccc(Cl)c1 | 9.17% [50 µM] (active) | 45.5% [50 µM] | 55% [50 µM] | 20.1% [50 µM] | 33.5% [50 µM] | 54.6% [50 µM] | 41.7% [50 µM] |
| CN(C)c1ccc(CNCCO)cc1 | 55.5% | 102% | 94.5% | 94% | 72.1% | 109% | 105% |
| Nc1c(Br)cc2c(c1Br)Cc1cc([N+](=O)[O-])ccc1-2 | 58.3% | 108% | 103% | 33.8% | 95.3% | 104% | 99.1% |
| COc1ccccc1S(=O)(=O)Nc1ccc2c3c(cc(CCC(=O)NCCCCNc4cccc5c4C(=O)N(C4CCC(=O)NC4=O)C5=O)cc13)C(=O)N2C (stereo not drawn) | 3.74% (active) | 23.2% | 7.68% (active) | 6.07% (active) | 46.2% | 10.9% | 20.2% |
| CCOC(=O)NC(=S)n1oc(=O)c2ccccc21 | 99.2% | 101% | 97.5% | 100% | 101% | 101% | 103% |
| Oc1nc(NCc2ccccc2)sc1/C=C1\C=Nc2ncccc21 | 63.6% | 74.2% | 44.5% | 42% | 24.3% | 102% | 55% |
| O=CN1N=C(c2cccc(Nc3ccnc4cc(Cl)ccc34)c2)CC1c1ccc(Cl)cc1 (stereo not drawn) | 43.3% | -38.3% (active) | 23.4% | 14.6% | 1% (active) | 44.3% | 28.1% |
